Measurements published in PubChem BioAssay (Tox21).
Inconclusive results are not listed. Activity calls are given as the source filed them. Unless noted, calls follow the shape of the dose curve; as a rule, active = well fitted curve in the direction sought with a large enough effect in the repeat runs; inconclusive = weak or mixed curves; inactive = no such curve, though single readings can be large; an effect the other way counts as inactive or inconclusive.

How the values were obtained:
[1] = molecular target: Progesterone receptor (Homo sapiens) (UniProt P06401); assay: qHTS assay to identify small molecule agonists of the progesterone receptor (PR) signaling pathway (AID 1346784; calls by dose curve; also: nearly all actives have a fitted effect of over 30% in size)
How it was run: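 Agonist qHTS: compounds pinned onto 3,000 PR-UAS-bla HEK 293T cells per well in charcoal-stripped serum medium, 16hr at 37C, then beta-lactamase activity measured by LiveBLAzer FRET fluorescence after 2 hours at room temperature.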

[2] = molecular target: Progesterone receptor (Homo sapiens) (UniProt P06401); assay: qHTS assay to identify small molecule antagonists of the progesterone receptor (PR) signaling pathway (AID 1346795; active = well fitted inhibition curve with a large enough effect in the signal ratio in the repeat runs, not every such curve was filed as active; the % refers to the signal ratio)
How it was run: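 Antagonist mode with agonist R5020 at 1 nM final and 16 hr incubation at 37C. Reporter was beta-lactamase driven by UAS in HEK293T (PR-UAS-bla), 2% charcoal-stripped serum; signal from LiveBLAzer FRET substrate, 2 hr at room temperature.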

[3] = qHTS assay to identify small molecule antagonists of the progesterone receptor (PR) signaling pathway - cell viability counter screen (AID 1346798); also: series mostly up to about 92 µM; nearly all actives have a fitted effect of over 50% in size
How it was run: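 Cytotoxicity read as CellTiter-Glo luminescence (30 min, room temperature) in the same wells as the beta-lactamase readout. HEK293T PR-UAS-bla cells in charcoal-stripped 2% FBS received compound and R5020, then 16 h at 37C, 5% CO2.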

[4] = qHTS assay to identify small molecule agonists of the progesterone receptor (PR) signaling pathway - cell viability counter screen (AID 1346799; calls by dose curve; also: nearly all actives have a fitted effect of over 45% in size)
How it was run: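 Cytotoxicity measured by CellTiter-Glo luminescence (30 min, RT) in the same wells as the PR beta-lactamase agonist read. Those HEK293T cells had 16 h compound treatment at 37 C in 2% charcoal-stripped FBS medium.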

[5] = qHTS assay to identify small molecule antagonists of the TGF-beta/Smad signaling pathway - cell viability counter screen (AID 1346824); also: nearly all actives have a fitted effect of over 50% in size
How it was run: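 SBE-bla HEK 293T cells, incubated overnight, then compound plus 0.25 ng/mL TGF-beta1 (stock added) for 5 hr at 37 C. Viability was read in the same wells by CellTiter-Glo luminescence after 30 min at room temperature.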

[6] = qHTS assay to identify small molecule agonists of the TGF-beta/Smad signaling pathway - cell viability counter screen (AID 1346829); also: top concentration of the series differs between compounds; nearly all actives have a fitted effect of over 45% in size
How it was run: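 Compound-treated SBE-bla HEK 293T cells (5 hr, 37 C) were assessed for viability with CellTiter-Glo in parallel with the reporter read.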

[7] = qHTS assay to identify small molecule agonists of the TGF-beta/Smad signaling pathway (AID 1346859; active = well fitted activation curve with a large enough effect in the signal ratio in the repeat runs, not every such curve was filed as active; the % refers to the signal ratio; also: series mostly up to about 77 µM)
How it was run: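 Fluorescence (ex 405 nm; em 460 and 530 nm) was read 2 h after LiveBLAzer FRET substrate at RT. The preceding compound treatment of overnight-plated SBE-bla HEK293T cells lasted 5 h at 37 C.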

[8] = molecular target: Thyrotropin-releasing hormone receptor (Homo sapiens) (UniProt P34981); assay: qHTS assay to identify small molecule antagonists of the thyrotropin-releasing hormone receptor (TRHR) signaling pathway (AID 1346877; active = well fitted inhibition curve with a large enough effect in the repeat runs, not every such curve was filed as active; also: series mostly up to about 51 µM)
How it was run: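 Following an 18 h incubation at 37 °C and a 2 h calcium dye load, TRHR-HEK293 cells were exposed to compound (5 min, room temperature) and challenged with TRH, 1 nM final.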

[9] = molecular target: Thyrotropin-releasing hormone receptor (Homo sapiens) (UniProt P34981); assay: qHTS assay to identify small molecule agonists of the thyrotropin-releasing hormone receptor (TRHR) signaling pathway (AID 1346891; calls by dose curve; also: series mostly up to about 58 µM)
How it was run: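 Agonist-mode intracellular calcium readout: kinetic fluorescence over 3 min at 1 s intervals after compound addition to TRHR-HEK293 cells (18 h seeded, 2 h dye-loaded at 37 C). Fifteen concentrations, triplicates.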

[10] = Human pregnane X receptor (PXR) small molecule agonists, qHTS cell viability counter screen (AID 1346977); also: nearly all actives have a fitted effect of over 50% in size
How it was run: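 Same-well viability read: CellTiter-Fluor added after 23 hr compound exposure, fluorescence measured 1 hr later. Cells were PXR-Luc HepG2 seeded at 2,000/well in 5% charcoal-stripped FBS medium, rested 5 hr before dosing at 37 C.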

[11] = Caspase-3/7 induction in HepG2 cells by small molecules, qHTS assay (AID 1346978); also: nearly all actives have a fitted effect of over 15% in size
How it was run: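 Wild-type HepG2 cells, 2,000/well, settled 5 hr at 37 C and 5% CO2, then compound-treated for 17 hr; caspase-3/7 activity read by luminescent Caspase-Glo 3/7 after 30 min at room temperature.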

[12] = Caspase-3/7 induction in CHO-K1 cells by small molecules, qHTS cell viability counter screen (AID 1346979); also: nearly all actives have a fitted effect of over 35% in size
How it was run: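 Cytotoxicity counter screen: CellTiter-Fluor added to compound-treated wild-type CHO-K1 cells at 16 h (37C, 5% CO2), fluorescence measured 1 h later; same wells as caspase-3/7 measurement.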

[13] = Caspase-3/7 induction in CHO-K1 cells by small molecules, qHTS assay (AID 1346980); also: nearly all actives have a fitted effect of over 15% in size
How it was run: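 Wild-type CHO-K1 cells exposed to compounds for 17hr at 37 C, 5% CO2. Caspase-3/7 activity then measured by Caspase-Glo 3/7 luminescence after 30min at room temperature.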

[14] = Caspase-3/7 induction in HepG2 cells by small molecules, qHTS cell viability counter screen (AID 1346981); also: series mostly up to about 92 µM; nearly all actives have a fitted effect of over 30% in size
How it was run: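 Viability determined by CellTiter-Fluor fluorescence in HepG2 wells also used for the luminescent Caspase-Glo 3/7 read. Compounds were present for 16 hr at 37 C, 5% CO2 before reagent addition.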

[15] = molecular target: Nuclear receptor subfamily 1 group I member 2 (Homo sapiens) (UniProt O75469); assay: Human pregnane X receptor (PXR) small molecule agonists, qHTS assay (AID 1346982); also: nearly all actives have a fitted effect of over 35% in size
How it was run: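 Compound-induced hPXR transactivation of a CYP3A4 luciferase reporter was scored in HepG2 PXR-Luc cells over 24 hr at 37 C, 5% CO2, by luminescence.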

[16] = molecular target: Cytochrome P450 2D6 (Homo sapiens) (UniProt P10635); assay: Cytochrome P450 Family 2 Subfamily D Member 6 (CYP2D6) small molecule antagonists: luciferase reporter qHTS assay (AID 1671196); also: nearly all actives have a fitted effect of over 50% in size; also: potency is read from the fitted curve at half-maximal effect; as to activity change, negative = inhibition: series mostly up to about 120 µM
How it was run: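 Each well received CYP2D6 with its proluciferin substrate and chemical, sat 10 min, then got NADPH regeneration solution for 1 h at room temperature. Luminescence in RLU served as the activity measure.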

[17] = molecular target: Nuclear receptor subfamily 1 group I member 2 (Rattus norvegicus) (UniProt Q9R1A7); assay: Rat pregnane X receptor (rPXR) activation by small molecules, qHTS assay (AID 1346983); conditions: rPXR luciferase reporter cells, One-Glo luminescence, 24 h; max activation: stronger effect = higher value; also: nearly all actives have a fitted effect of over 20% in size
How it was run: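 Cell-based rPXR activation assay: rPXR cells, 2,000 per well, rested 5hr at 37 C, then exposed to compounds in DMSO for 24 hr at 37 C. Luciferase activity read by One-Glo luminescence after 30 min at room temperature.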

[18] = molecular target: Nuclear receptor subfamily 1 group I member 2 (Homo sapiens) (UniProt O75469); assay: CYP3A4 induction through human pregnane X receptor (PXR) by small molecules, qHTS assay (AID 1346984); also: nearly all actives have a fitted effect of over 40% in size
How it was run: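 Readings come from a luciferase reporter: DPX-2 cells, which are HepG2 cotransfected with PXR and a CYP3A4-promoter construct, were exposed to test compounds for 24 h at 37C before One-Glo detection.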

[19] = molecular target: Cytochrome P450 2C19 (Homo sapiens) (UniProt P33261); assay: Cytochrome P450 Family 2 Subfamily C Member 19 (CYP2C19) small molecule antagonists: luciferase reporter qHTS assay (AID 1671197); also: nearly all actives have a fitted effect of over 65% in size; also: potency is read from the fitted curve at half-maximal effect; as to activity change, negative = inhibition: series mostly up to about 120 µM
How it was run: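 P450-Glo CYP2C19 screening system; proluciferin substrate; DMSO compound stocks; 10 min RT preincubation; NADPH regeneration, 1 h at 37C; luciferin detection reagent, 20 min RT; luminescence as RLU.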
% is scaled to controls: 0 for no effect and ±100 for the full control effect.

Sequence of Nuclear receptor subfamily 1 group I member 2 (Homo sapiens) (O75469 whole entry, looked up): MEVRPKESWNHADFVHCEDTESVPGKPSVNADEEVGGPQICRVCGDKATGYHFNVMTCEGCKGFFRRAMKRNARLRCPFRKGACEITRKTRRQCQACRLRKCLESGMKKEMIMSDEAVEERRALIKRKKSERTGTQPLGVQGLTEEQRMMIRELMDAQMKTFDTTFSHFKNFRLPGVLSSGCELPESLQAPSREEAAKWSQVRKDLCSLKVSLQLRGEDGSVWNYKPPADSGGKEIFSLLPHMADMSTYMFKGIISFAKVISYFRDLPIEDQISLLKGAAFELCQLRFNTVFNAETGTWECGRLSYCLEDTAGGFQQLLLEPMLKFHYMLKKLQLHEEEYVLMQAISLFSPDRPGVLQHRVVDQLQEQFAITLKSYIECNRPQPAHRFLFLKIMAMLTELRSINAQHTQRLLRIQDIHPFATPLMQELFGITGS
Sequence of Thyrotropin-releasing hormone receptor (Homo sapiens) (P34981 whole entry, looked up): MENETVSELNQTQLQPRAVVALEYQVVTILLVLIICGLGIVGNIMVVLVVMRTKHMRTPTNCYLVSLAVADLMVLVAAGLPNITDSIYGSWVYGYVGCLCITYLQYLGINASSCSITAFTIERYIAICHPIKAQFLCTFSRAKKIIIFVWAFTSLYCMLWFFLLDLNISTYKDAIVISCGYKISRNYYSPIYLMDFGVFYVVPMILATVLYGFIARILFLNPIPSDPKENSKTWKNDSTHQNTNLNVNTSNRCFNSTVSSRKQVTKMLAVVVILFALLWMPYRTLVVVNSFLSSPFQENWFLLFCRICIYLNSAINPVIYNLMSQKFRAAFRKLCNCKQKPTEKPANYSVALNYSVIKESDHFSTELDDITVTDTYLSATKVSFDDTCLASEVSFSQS
Sequence of Cytochrome P450 2C19 (Homo sapiens) (P33261 whole entry, looked up): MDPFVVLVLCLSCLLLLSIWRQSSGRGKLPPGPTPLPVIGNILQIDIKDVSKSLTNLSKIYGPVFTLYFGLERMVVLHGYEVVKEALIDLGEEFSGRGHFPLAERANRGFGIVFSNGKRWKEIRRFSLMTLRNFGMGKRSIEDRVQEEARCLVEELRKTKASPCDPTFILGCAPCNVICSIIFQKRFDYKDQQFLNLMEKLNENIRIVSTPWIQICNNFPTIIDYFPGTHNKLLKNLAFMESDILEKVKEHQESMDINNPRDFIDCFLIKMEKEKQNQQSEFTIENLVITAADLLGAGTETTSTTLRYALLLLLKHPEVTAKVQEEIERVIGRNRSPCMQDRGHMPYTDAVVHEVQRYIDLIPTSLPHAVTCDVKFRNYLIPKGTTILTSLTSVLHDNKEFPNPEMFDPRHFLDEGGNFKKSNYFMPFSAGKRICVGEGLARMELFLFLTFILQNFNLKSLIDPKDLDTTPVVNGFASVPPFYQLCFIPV
Sequence of Progesterone receptor (Homo sapiens) (P06401 whole entry, looked up): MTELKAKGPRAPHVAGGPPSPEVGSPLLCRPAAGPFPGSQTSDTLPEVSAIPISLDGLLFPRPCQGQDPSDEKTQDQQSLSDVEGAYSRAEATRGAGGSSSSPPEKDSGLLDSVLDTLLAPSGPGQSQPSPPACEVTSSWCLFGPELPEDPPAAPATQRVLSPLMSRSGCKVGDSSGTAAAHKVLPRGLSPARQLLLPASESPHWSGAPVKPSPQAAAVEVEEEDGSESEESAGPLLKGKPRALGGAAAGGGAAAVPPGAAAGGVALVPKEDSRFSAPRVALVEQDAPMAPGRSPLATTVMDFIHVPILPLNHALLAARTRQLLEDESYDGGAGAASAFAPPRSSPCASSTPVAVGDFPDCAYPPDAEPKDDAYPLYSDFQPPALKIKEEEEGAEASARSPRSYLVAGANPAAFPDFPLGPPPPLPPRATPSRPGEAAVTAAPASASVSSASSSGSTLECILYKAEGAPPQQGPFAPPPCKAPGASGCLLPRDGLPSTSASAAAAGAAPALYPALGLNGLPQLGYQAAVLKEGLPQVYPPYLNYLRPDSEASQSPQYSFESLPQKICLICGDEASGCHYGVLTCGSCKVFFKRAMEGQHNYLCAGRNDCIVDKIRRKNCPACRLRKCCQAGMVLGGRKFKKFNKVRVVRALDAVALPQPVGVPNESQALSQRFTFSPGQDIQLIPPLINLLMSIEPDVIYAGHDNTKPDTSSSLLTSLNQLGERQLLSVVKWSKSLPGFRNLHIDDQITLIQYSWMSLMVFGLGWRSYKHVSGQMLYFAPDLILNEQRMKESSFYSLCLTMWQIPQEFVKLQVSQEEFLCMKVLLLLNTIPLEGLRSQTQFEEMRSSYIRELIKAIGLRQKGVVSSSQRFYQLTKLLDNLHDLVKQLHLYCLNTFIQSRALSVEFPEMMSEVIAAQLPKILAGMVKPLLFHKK
Sequence of Cytochrome P450 2D6 (Homo sapiens) (P10635 whole entry, looked up): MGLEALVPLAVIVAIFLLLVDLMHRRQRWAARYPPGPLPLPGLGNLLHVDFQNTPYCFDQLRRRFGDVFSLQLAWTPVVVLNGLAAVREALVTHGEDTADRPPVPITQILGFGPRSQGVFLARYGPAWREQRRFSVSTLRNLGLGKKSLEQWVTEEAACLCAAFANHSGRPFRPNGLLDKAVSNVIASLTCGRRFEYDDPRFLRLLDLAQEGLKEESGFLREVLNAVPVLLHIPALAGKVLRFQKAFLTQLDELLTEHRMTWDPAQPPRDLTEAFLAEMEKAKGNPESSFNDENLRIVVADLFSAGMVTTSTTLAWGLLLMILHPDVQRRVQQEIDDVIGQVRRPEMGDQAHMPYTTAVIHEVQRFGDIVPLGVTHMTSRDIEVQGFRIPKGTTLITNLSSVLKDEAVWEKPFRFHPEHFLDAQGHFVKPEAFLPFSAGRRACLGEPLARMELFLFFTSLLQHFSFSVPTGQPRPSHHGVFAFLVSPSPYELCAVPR
Sequence of Nuclear receptor subfamily 1 group I member 2 (Rattus norvegicus) (Q9R1A7 whole entry, looked up): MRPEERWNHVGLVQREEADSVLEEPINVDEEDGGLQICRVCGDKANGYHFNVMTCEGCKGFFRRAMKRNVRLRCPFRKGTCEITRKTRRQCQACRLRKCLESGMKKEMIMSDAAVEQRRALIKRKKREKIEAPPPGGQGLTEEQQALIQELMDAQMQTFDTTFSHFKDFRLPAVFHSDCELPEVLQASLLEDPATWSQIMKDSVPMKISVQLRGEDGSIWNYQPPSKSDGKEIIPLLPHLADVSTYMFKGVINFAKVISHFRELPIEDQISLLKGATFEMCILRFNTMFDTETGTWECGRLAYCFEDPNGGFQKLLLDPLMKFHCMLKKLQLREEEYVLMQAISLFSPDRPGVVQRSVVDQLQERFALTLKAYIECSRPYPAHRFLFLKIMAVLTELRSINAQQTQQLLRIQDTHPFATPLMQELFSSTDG

O=C1CCC(=O)O1
inactive: Potency [1] | Potency [2] | Potency [3] | Potency [4] | Potency [5] | outcome [6] | Potency [7] | outcome [8] | Potency [9] | Potency [10] | Potency [11] | Potency [12] | Potency [13] | Potency [14] | Potency [15]

CCOc1ccc(O)cc1
inactive: Potency [1] | Potency [2] | Potency [3] | Potency [4] | Potency [5] | outcome [6] | Potency [7] | outcome [8] | Potency [9] | Potency [10] | Potency [11] | Potency [12] | Potency [13] | Potency [14] | Potency [16]

NCc1ccccc1Sc1ccccc1CO
active: Potency [16] 7.76 µM | Potency [19] 21.9 µM
inactive: Potency [1] | Potency [2] | Potency [3] | Potency [4] | Potency [5] | outcome [6] | Potency [7] | outcome [8] | Potency [9] | Potency [10] | Potency [11] | Potency [12] | Potency [13] | Potency [14] | Potency [15] | max activation [17] -1.62% | Potency [18]

C/C(=C(\CCOP(=O)(O)O)SC(=O)c1ccccc1)N(C=O)Cc1cnc(C)nc1N
inactive: activation [1] -0.857% [at 8.39 µM] | activity change, negative = inhibition [2] 5.03% [at 8.39 µM] | activity change, negative = cytotoxicity [3] 9.64% [at 8.39 µM] | activity change, negative = cytotoxicity [4] -10.4% [at 8.39 µM] | viability change, negative = cytotoxic [5] 4.01% [at 6.97 µM] | activity change, negative = cytotoxicity [6] 0.402% [at 6.97 µM] | activation [7] 2.27% [at 6.97 µM] | activity, negative = inhibition [8] -3.24% [at 4.65 µM] | activation [9] -0.266% [at 5.23 µM] | activity change, negative = cytotoxicity [10] 10.5% [at 8.39 µM] | caspase activation [11] 0.0207% [at 8.39 µM] | activity change, negative = cytotoxicity [12] 2.5% [at 8.39 µM] | caspase-3/7 activation [13] -0.786% [at 8.39 µM] | activity change, negative = cytotoxicity [14] 6.79% [at 8.39 µM]

O=C(O)CNCC(=O)O
inactive: activation [1] 1.22% [at 8.39 µM] | activity change, negative = inhibition [2] 1.55% [at 8.39 µM] | activity change, negative = cytotoxicity [3] -2.59% [at 8.39 µM] | activity change, negative = cytotoxicity [4] 20.3% [at 8.39 µM] | viability change, negative = cytotoxic [5] 10.5% [at 6.97 µM] | activity change, negative = cytotoxicity [6] -7.04% [at 6.97 µM] | activation [7] 6.59% [at 6.97 µM] | activity, negative = inhibition [8] -17.8% [at 4.65 µM] | activation [9] 0.139% [at 5.23 µM] | activity change, negative = cytotoxicity [10] 4.27% [at 8.39 µM] | caspase activation [11] 2.93% [at 8.39 µM] | activity change, negative = cytotoxicity [12] 0.398% [at 8.39 µM] | caspase-3/7 activation [13] 0.331% [at 8.39 µM] | activity change, negative = cytotoxicity [14] 1.14% [at 8.39 µM] | activation [15] -2.51% [at 8.39 µM] | activity change, negative = inhibition [16] -0.567% [at 10.5 µM]

O=C1c2ccccc2S(=O)(=O)N1CCCCN1CCN(c2ncccn2)CC1
active: Potency [16] 1.38 µM
inactive: Potency [1] | Potency [2] | Potency [3] | Potency [4] | Potency [5] | outcome [6] | Potency [7] | outcome [8] | Potency [9] | Potency [10] | Potency [11] | Potency [12] | Potency [13] | Potency [14] | max activation [17] 0.873% | Potency [19]

CC(C)(C)Cl
inactive: Potency [1] | Potency [2] | Potency [3] | Potency [4] | Potency [5] | outcome [6] | Potency [7] | outcome [8] | Potency [9] | Potency [10] | Potency [11] | Potency [12] | Potency [13] | Potency [14] | Potency [16] | Potency [19]
